# Results published in paper PMC7862700, “An all-to-all approach to the identification of sequence-specific readers for epigenetic DNA modifications on cytosine”.
# Tests used:
# Test in all cases: DAPPL (digital affinity profiling via proximity ligation, sequencing); 10 mM Tris-HCl pH 7.5, 50 mM NaCl, 1 mM DTT, 4% glycerol, room temperature, 30 min; GST-TFs on glutathione beads, 16-mer random dsDNA library, 0.1% formaldehyde crosslink after washing; high values mean tight binding
# [1] = target: T1, FEV (Homo sapiens, UniProt Q99581 1-238); settings: protein: recombinant; tags: N-terminal GST; dsDNA, one strand shown
# T1 sequence: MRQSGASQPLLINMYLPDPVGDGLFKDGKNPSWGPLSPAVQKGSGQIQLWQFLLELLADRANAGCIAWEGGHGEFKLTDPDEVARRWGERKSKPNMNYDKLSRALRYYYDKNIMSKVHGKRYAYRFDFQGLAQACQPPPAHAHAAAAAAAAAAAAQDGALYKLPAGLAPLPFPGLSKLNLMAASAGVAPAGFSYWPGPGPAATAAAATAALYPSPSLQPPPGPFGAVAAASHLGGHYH
# Procedure, shortened: (§1)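 In yeast, human transcription factors were expressed with a GST fusion, then pulled down on glutathione beads and given DNA barcodes. Pooled with a tag-only sample, they were exposed to 200 nmole of a 16-mer random double-stranded DNA library (Tris/NaCl/DTT/glycerol buffer, room temperature, 30 min), washed, crosslinked with 0.1% formaldehyde, proximity-ligated using BsaI/T4 ligase for 1 h at 37 °C, PCR-amplified and read on an Illumina NextSeq500. Each hexamer's frequency of reads for a factor, divided by the matching frequency for the tag-only sample, gives the binding signal.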
# [2] = target: ETV5 (Homo sapiens, UniProt P41161 1-510); settings: protein: recombinant; tags: N-terminal GST; dsDNA, one strand shown
# Sequence of ETV5 (P41161 whole entry): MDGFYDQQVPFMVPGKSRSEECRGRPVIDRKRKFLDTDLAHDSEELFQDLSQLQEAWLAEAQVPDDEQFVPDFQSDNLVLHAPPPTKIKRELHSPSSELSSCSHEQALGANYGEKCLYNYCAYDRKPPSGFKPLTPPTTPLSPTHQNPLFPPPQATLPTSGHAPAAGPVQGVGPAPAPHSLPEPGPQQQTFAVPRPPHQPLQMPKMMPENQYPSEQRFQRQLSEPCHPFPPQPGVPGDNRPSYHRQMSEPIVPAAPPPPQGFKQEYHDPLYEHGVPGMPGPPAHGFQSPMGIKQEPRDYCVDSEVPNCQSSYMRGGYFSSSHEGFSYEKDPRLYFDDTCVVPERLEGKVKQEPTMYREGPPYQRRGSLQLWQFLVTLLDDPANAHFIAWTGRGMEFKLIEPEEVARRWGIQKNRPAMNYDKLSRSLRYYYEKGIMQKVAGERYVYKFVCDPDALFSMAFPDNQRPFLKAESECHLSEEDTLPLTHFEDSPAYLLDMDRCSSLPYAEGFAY
# Procedure, shortened: as §1
# [3] = target: HSF1 (Homo sapiens, UniProt Q00613 1-529); settings: protein: recombinant; tags: N-terminal GST; chain copies: 3; dsDNA, one strand shown
# Sequence of HSF1 (Q00613 whole entry): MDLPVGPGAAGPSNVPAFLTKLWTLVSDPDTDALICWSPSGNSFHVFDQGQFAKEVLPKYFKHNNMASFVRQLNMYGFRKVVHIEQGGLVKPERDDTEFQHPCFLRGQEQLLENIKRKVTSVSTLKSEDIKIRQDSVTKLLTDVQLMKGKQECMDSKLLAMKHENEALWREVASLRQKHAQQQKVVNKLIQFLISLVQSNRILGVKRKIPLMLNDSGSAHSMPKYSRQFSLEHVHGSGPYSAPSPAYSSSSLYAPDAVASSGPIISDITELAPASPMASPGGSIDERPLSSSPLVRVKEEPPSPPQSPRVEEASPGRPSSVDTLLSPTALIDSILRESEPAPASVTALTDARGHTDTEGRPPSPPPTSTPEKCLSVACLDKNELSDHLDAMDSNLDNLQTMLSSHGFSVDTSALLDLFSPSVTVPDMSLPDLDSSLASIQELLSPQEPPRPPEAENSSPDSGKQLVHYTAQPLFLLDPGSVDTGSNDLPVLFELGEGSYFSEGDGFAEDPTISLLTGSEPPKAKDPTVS
# Procedure, shortened: as §1
# [4] = target: T2, SPIC (Homo sapiens, UniProt Q8N5J4 1-248); settings: protein: recombinant; tags: N-terminal GST; dsDNA, one strand shown
# T2 sequence: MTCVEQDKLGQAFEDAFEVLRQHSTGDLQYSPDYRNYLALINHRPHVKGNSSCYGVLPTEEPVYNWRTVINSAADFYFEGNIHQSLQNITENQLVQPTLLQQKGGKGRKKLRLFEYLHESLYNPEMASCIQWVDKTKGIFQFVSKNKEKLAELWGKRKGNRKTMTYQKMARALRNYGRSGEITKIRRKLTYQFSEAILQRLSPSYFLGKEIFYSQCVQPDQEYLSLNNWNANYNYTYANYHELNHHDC
# Procedure, shortened: as §1
# [5] = target: ELF4 (Homo sapiens, UniProt Q99607 1-663); settings: protein: recombinant; tags: N-terminal GST; dsDNA, one strand shown
# Sequence of ELF4 (Q99607 whole entry): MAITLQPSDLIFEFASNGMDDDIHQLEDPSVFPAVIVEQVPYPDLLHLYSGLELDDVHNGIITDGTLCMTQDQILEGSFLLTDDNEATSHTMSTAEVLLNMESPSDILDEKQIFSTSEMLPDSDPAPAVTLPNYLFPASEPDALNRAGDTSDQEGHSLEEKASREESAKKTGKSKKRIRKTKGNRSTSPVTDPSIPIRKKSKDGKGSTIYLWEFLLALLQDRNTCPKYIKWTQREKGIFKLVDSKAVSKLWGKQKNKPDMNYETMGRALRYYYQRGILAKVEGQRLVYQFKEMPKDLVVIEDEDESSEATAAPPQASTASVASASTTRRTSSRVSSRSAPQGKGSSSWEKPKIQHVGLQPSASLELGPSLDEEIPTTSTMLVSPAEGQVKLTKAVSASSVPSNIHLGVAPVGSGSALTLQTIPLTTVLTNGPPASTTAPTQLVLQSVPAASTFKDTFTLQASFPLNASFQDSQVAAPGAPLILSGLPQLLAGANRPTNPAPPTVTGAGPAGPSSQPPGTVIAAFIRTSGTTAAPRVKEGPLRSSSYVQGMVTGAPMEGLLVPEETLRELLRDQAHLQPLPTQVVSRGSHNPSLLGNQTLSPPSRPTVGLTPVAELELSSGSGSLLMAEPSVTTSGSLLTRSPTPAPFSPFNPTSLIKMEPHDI
# Procedure, shortened: as §1
# [6] = target: T3, ETV2 (Homo sapiens, UniProt O00321 1-342); settings: protein: recombinant; tags: N-terminal GST; dsDNA, one strand shown
# T3 sequence: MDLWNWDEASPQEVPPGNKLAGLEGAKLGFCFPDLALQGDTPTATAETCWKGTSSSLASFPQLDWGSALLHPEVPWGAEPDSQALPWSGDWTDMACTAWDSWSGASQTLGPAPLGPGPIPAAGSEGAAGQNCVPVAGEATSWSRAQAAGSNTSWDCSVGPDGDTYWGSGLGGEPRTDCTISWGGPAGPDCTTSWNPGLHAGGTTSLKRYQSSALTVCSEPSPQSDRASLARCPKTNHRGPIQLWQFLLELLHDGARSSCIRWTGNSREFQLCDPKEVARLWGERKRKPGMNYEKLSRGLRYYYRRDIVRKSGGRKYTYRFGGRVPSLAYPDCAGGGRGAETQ
# Procedure, shortened: as §1
# [7] = target: T4, ELF3 (Homo sapiens, UniProt P78545 1-371); settings: protein: recombinant; tags: N-terminal GST; dsDNA, one strand shown
# T4 sequence: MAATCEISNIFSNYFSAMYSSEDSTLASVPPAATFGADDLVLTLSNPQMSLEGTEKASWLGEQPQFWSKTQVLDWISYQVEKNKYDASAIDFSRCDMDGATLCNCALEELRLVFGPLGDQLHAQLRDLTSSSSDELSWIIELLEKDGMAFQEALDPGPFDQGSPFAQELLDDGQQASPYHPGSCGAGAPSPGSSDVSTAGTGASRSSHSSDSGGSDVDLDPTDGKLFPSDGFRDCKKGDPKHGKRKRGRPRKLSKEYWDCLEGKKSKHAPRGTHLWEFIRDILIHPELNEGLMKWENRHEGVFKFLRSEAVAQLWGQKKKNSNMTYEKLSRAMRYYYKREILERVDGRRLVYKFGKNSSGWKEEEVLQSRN
# Procedure, shortened: as §1
# [8] = target: CRX (Homo sapiens, UniProt O43186 1-299); settings: protein: recombinant; tags: N-terminal GST; dsDNA, one strand shown
# Sequence of CRX (O43186 whole entry): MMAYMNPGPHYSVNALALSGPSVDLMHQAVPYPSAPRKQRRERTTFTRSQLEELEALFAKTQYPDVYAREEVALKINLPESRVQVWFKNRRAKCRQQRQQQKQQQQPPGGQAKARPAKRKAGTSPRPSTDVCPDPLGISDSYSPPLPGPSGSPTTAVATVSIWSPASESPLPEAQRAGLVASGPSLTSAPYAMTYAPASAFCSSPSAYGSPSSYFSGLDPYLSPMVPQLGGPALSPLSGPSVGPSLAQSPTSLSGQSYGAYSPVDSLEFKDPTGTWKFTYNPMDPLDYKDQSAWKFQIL
# Procedure, shortened: as §1
# [9] = target: ETV1 (Homo sapiens, UniProt P50549 1-477); settings: protein: recombinant; tags: N-terminal GST; dsDNA, one strand shown
# Sequence of ETV1 (P50549 whole entry): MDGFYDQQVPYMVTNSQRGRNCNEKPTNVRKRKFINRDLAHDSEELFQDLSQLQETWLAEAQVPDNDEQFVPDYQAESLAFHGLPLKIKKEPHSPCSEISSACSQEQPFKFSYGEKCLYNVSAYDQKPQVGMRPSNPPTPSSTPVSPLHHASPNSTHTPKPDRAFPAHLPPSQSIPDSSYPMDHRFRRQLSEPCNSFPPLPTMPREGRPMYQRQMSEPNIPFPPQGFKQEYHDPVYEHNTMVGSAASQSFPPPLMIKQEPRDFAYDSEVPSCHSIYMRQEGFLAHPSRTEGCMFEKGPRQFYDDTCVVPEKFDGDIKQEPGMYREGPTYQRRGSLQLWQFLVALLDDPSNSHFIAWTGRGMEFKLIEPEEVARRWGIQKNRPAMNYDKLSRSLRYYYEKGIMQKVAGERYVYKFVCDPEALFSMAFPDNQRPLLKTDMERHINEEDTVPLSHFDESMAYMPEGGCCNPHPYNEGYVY
# Procedure, shortened: as §1
# [10] = target: T5, ERF (Homo sapiens, UniProt P50548 1-548); settings: protein: recombinant; tags: N-terminal GST; dsDNA, one strand shown
# T5 sequence: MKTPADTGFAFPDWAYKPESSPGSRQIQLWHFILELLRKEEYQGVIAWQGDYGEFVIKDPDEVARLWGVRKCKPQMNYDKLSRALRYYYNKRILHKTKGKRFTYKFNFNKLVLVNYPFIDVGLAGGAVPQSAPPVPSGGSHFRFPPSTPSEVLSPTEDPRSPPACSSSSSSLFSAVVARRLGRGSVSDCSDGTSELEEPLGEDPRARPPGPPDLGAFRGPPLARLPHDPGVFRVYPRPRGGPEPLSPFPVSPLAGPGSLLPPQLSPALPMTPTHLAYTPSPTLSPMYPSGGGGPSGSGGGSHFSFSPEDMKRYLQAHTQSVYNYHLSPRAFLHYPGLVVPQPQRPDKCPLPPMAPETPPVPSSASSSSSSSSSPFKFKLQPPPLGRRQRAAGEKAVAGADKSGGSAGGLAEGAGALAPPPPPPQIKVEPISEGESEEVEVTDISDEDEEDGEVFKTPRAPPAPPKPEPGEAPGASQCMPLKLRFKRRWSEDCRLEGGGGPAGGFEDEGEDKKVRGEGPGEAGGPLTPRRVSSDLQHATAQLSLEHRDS
# Procedure, shortened: as §1
# [11] = target: T6, ETS2 (Homo sapiens, UniProt P15036 1-469); settings: protein: recombinant; tags: N-terminal GST; dsDNA, one strand shown
# T6 sequence: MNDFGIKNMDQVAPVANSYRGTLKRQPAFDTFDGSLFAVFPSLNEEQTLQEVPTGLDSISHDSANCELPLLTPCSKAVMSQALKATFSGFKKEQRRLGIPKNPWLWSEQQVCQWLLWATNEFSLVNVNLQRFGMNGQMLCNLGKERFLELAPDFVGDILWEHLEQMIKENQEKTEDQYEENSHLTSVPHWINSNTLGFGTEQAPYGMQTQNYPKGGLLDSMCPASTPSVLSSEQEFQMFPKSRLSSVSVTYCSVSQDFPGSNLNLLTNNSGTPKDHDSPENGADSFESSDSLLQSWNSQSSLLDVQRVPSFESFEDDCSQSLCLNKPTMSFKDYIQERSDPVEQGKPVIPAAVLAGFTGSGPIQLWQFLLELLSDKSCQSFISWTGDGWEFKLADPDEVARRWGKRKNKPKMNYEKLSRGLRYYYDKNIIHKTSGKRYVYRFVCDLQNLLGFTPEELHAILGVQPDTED
# Procedure, shortened: as §1
# [12] = target: T7, SPDEF (Homo sapiens, UniProt O95238 1-335); settings: protein: recombinant; tags: N-terminal GST; dsDNA, one strand shown
# T7 sequence: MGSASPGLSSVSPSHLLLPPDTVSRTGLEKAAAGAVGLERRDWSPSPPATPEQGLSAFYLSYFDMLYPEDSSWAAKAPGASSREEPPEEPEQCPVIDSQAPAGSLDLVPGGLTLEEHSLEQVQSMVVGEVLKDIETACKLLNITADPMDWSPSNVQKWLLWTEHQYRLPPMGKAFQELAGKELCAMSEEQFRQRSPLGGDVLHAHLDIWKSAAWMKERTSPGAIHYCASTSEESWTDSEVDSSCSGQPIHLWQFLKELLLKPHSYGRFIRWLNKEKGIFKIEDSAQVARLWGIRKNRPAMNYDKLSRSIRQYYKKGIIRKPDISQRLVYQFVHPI
# Procedure, shortened: as §1
# [13] = target: T8, ETV7 (Homo sapiens, UniProt Q9Y603 1-341); settings: protein: recombinant; tags: N-terminal GST; dsDNA, one strand shown
# T8 sequence: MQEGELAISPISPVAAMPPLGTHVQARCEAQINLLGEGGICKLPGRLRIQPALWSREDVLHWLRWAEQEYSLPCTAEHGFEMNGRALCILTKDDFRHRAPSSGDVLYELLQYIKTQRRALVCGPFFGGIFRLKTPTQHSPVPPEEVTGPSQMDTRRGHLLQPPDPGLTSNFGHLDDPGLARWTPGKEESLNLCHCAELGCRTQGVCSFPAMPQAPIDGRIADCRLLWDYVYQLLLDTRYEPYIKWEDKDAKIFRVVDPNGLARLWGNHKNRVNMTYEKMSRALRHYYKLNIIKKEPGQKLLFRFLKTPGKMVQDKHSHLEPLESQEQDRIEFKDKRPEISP
# Procedure, shortened: as §1
# [14] = target: T9, ETV3 (Homo sapiens, UniProt P41162-2 1-143); settings: protein: recombinant; tags: N-terminal GST; dsDNA, one strand shown
# T9 sequence: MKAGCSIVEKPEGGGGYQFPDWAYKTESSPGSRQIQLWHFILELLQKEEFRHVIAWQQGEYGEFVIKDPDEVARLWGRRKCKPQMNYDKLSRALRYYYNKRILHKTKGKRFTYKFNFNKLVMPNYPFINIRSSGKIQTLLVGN
# Procedure, shortened: as §1
# [15] = target: ETV6 (Homo sapiens, UniProt P41212 1-452); settings: protein: recombinant; tags: N-terminal GST; dsDNA, one strand shown
# Sequence of ETV6 (P41212 whole entry): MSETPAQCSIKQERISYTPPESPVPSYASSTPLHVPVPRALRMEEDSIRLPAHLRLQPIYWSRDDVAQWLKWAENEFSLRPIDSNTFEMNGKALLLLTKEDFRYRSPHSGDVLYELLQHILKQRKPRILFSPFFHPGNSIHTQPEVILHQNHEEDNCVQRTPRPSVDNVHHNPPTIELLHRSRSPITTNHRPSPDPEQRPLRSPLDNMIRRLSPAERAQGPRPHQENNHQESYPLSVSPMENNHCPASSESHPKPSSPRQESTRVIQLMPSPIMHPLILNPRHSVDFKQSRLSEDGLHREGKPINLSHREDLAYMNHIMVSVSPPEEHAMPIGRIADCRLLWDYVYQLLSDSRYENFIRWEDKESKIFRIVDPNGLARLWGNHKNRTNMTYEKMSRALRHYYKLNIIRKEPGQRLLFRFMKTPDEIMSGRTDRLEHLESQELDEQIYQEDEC
# Procedure, shortened: as §1
# [16] = target: T10, ETV3L (Homo sapiens, UniProt Q6ZN32 1-361); settings: protein: recombinant; tags: N-terminal GST; dsDNA, one strand shown
# T10 sequence: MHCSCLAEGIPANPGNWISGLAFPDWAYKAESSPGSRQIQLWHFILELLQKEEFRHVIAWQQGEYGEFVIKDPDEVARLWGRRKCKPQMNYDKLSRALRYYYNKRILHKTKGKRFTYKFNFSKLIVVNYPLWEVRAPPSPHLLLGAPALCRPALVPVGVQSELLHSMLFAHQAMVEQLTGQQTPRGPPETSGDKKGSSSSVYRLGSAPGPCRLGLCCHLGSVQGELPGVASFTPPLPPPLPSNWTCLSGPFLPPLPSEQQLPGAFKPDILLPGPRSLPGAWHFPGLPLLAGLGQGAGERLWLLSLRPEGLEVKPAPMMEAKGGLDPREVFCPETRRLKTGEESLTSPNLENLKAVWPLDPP
# Procedure, shortened: as §1
# [17] = target: T11, ELF5 (Homo sapiens, UniProt Q9UKW6-2 1-255); settings: protein: recombinant; tags: N-terminal GST; dsDNA, one strand shown
# T11 sequence: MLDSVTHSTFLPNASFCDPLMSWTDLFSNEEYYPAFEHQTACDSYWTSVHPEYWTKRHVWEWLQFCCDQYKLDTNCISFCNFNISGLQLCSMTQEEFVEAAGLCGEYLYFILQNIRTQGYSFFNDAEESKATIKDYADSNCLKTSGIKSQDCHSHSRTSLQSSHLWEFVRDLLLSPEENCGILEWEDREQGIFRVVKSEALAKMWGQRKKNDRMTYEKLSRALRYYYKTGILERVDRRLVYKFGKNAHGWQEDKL
# Procedure, shortened: as §1
Sequence,binding signal [1],binding signal [2],binding signal [3],binding signal [4],binding signal [5],binding signal [6],binding signal [7],binding signal [8],binding signal [9],binding signal [10],binding signal [11],binding signal [12],binding signal [13],binding signal [14],binding signal [15],binding signal [16],binding signal [17]
ACTTAG,"1.03 fold enrichment (6-mer frequency, TF over GST control)","1.16 fold enrichment (6-mer frequency, TF over GST control)","1.27 fold enrichment (6-mer frequency, TF over GST control)","1.1 fold enrichment (6-mer frequency, TF over GST control)","1.03 fold enrichment (6-mer frequency, TF over GST control)","1.12 fold enrichment (6-mer frequency, TF over GST control)","1.2 fold enrichment (6-mer frequency, TF over GST control)","1.72 fold enrichment (6-mer frequency, TF over GST control)","1.04 fold enrichment (6-mer frequency, TF over GST control)","1.17 fold enrichment (6-mer frequency, TF over GST control)","1.14 fold enrichment (6-mer frequency, TF over GST control)","1.01 fold enrichment (6-mer frequency, TF over GST control)","1.03 fold enrichment (6-mer frequency, TF over GST control)","1.09 fold enrichment (6-mer frequency, TF over GST control)","1.14 fold enrichment (6-mer frequency, TF over GST control)",,
CAAGTA,"1.04 fold enrichment (6-mer frequency, TF over GST control)","1.11 fold enrichment (6-mer frequency, TF over GST control)","1.02 fold enrichment (6-mer frequency, TF over GST control)","1.09 fold enrichment (6-mer frequency, TF over GST control)","1.16 fold enrichment (6-mer frequency, TF over GST control)",,"1.28 fold enrichment (6-mer frequency, TF over GST control)","1.08 fold enrichment (6-mer frequency, TF over GST control)","1.03 fold enrichment (6-mer frequency, TF over GST control)","1.14 fold enrichment (6-mer frequency, TF over GST control)","1.05 fold enrichment (6-mer frequency, TF over GST control)","1.08 fold enrichment (6-mer frequency, TF over GST control)","1.11 fold enrichment (6-mer frequency, TF over GST control)","1.11 fold enrichment (6-mer frequency, TF over GST control)","1.14 fold enrichment (6-mer frequency, TF over GST control)","1.09 fold enrichment (6-mer frequency, TF over GST control)","1.06 fold enrichment (6-mer frequency, TF over GST control)"
